Source: PubChem
Rv3671c protease = Rv3671c (M. tuberculosis) protease inhibition; 320,000 compounds, 0.048% hits; P9WHR9; AID 2606; inhibition, % at 5.96 µM; in the data active = inhibition above about 38%;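 also: extracellular domain of Rv3671c used as enzyme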
RecA splice inh = inhibitors of M. tuberculosis RecA intein splicing. cell-free RecA intein splicing, fluorescence. inhibition, % (no concentration beside the values). 290,000 compounds, 0.75% hits; in the data active = inhibition above about 30%; inconclusive = no clear call, values can overlap the other calls
Mtb betalactam = beta-lactam sensitization of Mtb H37Rv | M. tuberculosis H37Rv growth with meropenem, percent inhibition | inhibition, % at 25 µM | 330,000 compounds, 0.27% hits | AID 434955; call rule not given here;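 also: growth measured after seven days incubation then overnight dye step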
UGM FP inh = blocks M. tuberculosis UGM enzyme. P9WIQ1. purified UGM, fluorescence polarization probe displacement. inhibition, % at 10 µM. 320,000 compounds, 0.06% hits. AID 504406; in the data active = inhibition above about 10%, passing the limit was not always enough; inconclusive = no clear call, values can overlap the other calls
MazF activator = increases E. coli MazEF RNase cleavage of RNA; P0AE70; FAM/BHQ RNA-DNA oligo cleavage fluorescence, 5 h; activation, % at 20 µM; 350,000 compounds, 0.32% hits; in the data active = activation above about 50%
TcdB inh = TcdB glycohydrolase inhibition; P18177; TcdB glycohydrolase enzymatic assay, plate reader; inhibition, % at 9.99 µM; 350,000 compounds, 0.24% hits; AID 652162; in the data active = inhibition above about 10%
Numbers stand for hits; . = inactive; ? = inconclusive; / = not tested or not shown; + = active, no number; ! = a repeat was not active. In the library only some 0.97% were active in any assay of this set; here they are far more common.

SMILES	Rv3671c protease	RecA splice inh	Mtb betalactam	UGM FP inh	MazF activator	TcdB inh
COc1ccc(C(=O)CSc2nc(-c3ccccn3)nc(C)c2Cl)cc1	.	.	.	.	.	.
CS(=O)(=O)N1CCc2cc(C(=O)Nc3ccc(O)cc3)ccc21	.	.	.	.	.	25
COc1ccc(/C=C/c2cc(=O)c3cc(Cl)ccc3o2)cc1	.	.	?	.	54.2	.
CCCn1c(SCC(=O)Nc2nc(-c3ccc(OC)cc3)cs2)nc2c1c(=O)n(C)c(=O)n2C	.	.	.	.	193.4	/
COc1cc(-c2nc(=S)[nH][nH]2)cc(OC)c1OC	.	.	.	.	.	30.2
O=C(Nc1ccc2nc3n(c(=O)c2c1)CCCCC3)c1cc([N+](=O)[O-])ccc1F	.	.	.	.	.	.
CC(=O)C[C@H]1c2ccccc2S(=O)(=O)N1C1CCCCC1	.	.	.	.	.	14.4
COc1cccc(CNC(=O)Cn2ncn3cccc3c2=O)c1OC	.	.	.	.	71	.
COc1ccc(NC(=O)c2sc3nc(-c4cccnc4)ccc3c2N)cc1	.	.	.	.	.	.
Cc1ccc(N=Cc2nc(-c3ccc(C)cc3)oc2O)cc1	/	.	/	/	.	.
COc1cc2c3nnc(-c4ccc(F)cc4)c-3cn(Cc3ccc(F)cc3)c2cc1OC	.	.	.	.	117.9	.
O=C(C[C@@H]1CC[C@@H]2[C@H](COC[C@@H](O)CN2S(=O)(=O)c2ccc(Cl)cc2)O1)NCCN1CCCC1	/	/	/	/	/	.
COc1ccc2nccc(/C=C/c3ccnc4ccc(OC)cc34)c2c1	.	.	.	.	.	12.9
COc1ccc(S(=O)(=O)N(C)C[C@H]2Oc3ccc(NC(=O)Nc4ccccc4)cc3CC(=O)N([C@@H](C)CO)C[C@H]2C)cc1	/	/	/	/	/	.
N=c1n(CC(=O)c2ccc([N+](=O)[O-])cc2)c2ccccc2n1Cc1ccc(Cl)cc1	.	.	.	.	177.8	/
CC(C)(C)OCC(O)CN1CCN(C(=O)c2ccccc2)CC1 (configuration not stated)	.	.	.	.	.	12
CO[C@@H]1CN(C)C(=O)c2ccc(NC(=O)c3ccccc3F)cc2OC[C@H](C)N(CC2CC2)C[C@@H]1C	/	/	/	/	/	.
C[C@H]1CN([C@@H](C)CO)C(=O)c2cc(C3=CCCCC3)cnc2O[C@H]1CN(C)C(=O)Nc1ccccc1	/	/	/	/	/	.
O=C1c2cccc3c(N4CCCCC4)ccc(c23)C(=O)N1CCO	.	.	.	30	.	/
Cc1cc(C)c(NS(=O)(=O)c2cccc3cccnc23)c(C)c1	.	.	.	.	.	14
CCOC(=O)CSc1nnc(CSc2nc(C)cc(C)n2)n1Cc1ccco1	.	.	.	.	74	/
CC(=O)N1CCCCN2[C@H](CO)[C@@H](c3ccc(C#Cc4ccccc4F)cc3)[C@@H]2C1	/	/	/	/	/	.
C[C@H]1CN([C@@H](C)CO)C(=O)c2cc(C#CC3(O)CCCC3)cnc2O[C@H]1CN(C)Cc1cncnc1	/	/	/	/	/	.
c1ccc(Sc2ncnc3ccccc23)cc1	.	39.8	.	.	.	.
Cc1cc(O)c(C(C[N+](=O)[O-])c2ccc(Cl)cc2)c(=O)o1 (configuration not stated)	.	.	.	.	.	.
SMILES	Rv3671c protease	RecA splice inh	Mtb betalactam	UGM FP inh	MazF activator	TcdB inh
CC(=O)NC1=C(Nc2ccc(N(C)C)cc2)C(=O)c2ccccc2C1=O	.	76.2	.	.	.	.
CC1(C)Cc2c(C#N)c(N)n(-c3ccccc3)c(=S)c2CO1	.	.	.	.	.	.
Cc1ccc(-c2nnc(CSc3nc4cc5c(cc4cc3C)OCO5)o2)cc1	.	.	.	.	437	/
Cc1noc(C)c1NC(=O)N1C[C@@H](O)COC[C@@H]2O[C@H](CC(=O)NCC3CCCCC3)CC[C@H]21	/	/	/	/	/	.
CCC(C)Nc1nc(Cl)nc(N(C#N)CN2C(=O)c3ccccc3S2(=O)=O)n1 (configuration not stated)	.	36.7	.	.	.	.
CS(=O)(=O)c1ccc(Sc2nc3ccccc3s2)c([N+](=O)[O-])c1	.	.	.	.	.	/
O=[N+]([O-])c1cccc(-c2nc(-c3cccs3)c(-c3cccs3)[nH]2)c1	.	.	.	.	111	/
O=[N+]([O-])c1c(NCCCO)cc(Sc2nc3ccccc3s2)c2nonc12	.	.	.	.	113.8	.
CN(C)CCNC(=O)c1cc2c(s1)-c1ccc(Cl)cc1SC2	/	.	.	.	.	12
O=C(C[C@@H]1CC[C@@H]2[C@H](COC[C@H](O)CN2C(=O)c2ccccn2)O1)NC1CCC1	/	/	/	/	/	12.3
Cc1ccc(SCCC(=O)N/N=C/c2cccnc2)cc1	.	.	.	.	.	10
CCOCCCNC(=O)c1cc2c(s1)-c1ccccc1SC2	.	.	.	.	.	.
Cc1ccc(-n2ncc(Br)c(Br)c2=O)cc1	/	66.7	/	/	.	/
Cc1noc(C)c1NC(=O)Nc1ccc2c(c1)C(=O)N([C@@H](C)CO)C[C@H](C)[C@@H](CN(C)C(=O)CCCN(C)C)OCCCC[C@@H](C)O2	/	/	/	/	/	.
COc1cc2nncc(SC)c2cc1OC	/	/	/	/	.	10.9
CC(=O)Nc1ccc(N=Cc2nc(-c3ccc(C)cc3)oc2O)cc1	.	.	.	.	245.1	/
CC(=O)c1ccc(NC(=O)CNCC(c2ccccc2)N(C)C)cc1 (configuration not stated)	.	.	.	.	.	15.3
Cc1cscc1-c1nc(NCC2CC2)nc2ccsc12	/	/	/	/	/	10.6
CC(C)NC(=O)Nc1ccc2c(c1)C(=O)N([C@H](C)CO)C[C@H](C)[C@@H](CN(C)C(=O)Nc1ccc(F)cc1)OCCCC[C@@H](C)O2	/	/	/	/	/	.
CC(=O)Nc1ccc2c(c1)C(=O)N(C)[C@@H]1CC[C@@H](CC(=O)NCc3ccccc3Cl)O[C@@H]1CO2	/	/	/	/	/	.
Cc1cc2c(cc1C)N(C(=O)CSc1nncn1C)C(C)(C)c1ssc(=S)c1-2	.	.	.	.	.	.
Cn1c(=O)c2c([nH]c(=S)n2CCCc2ccccc2)n(C)c1=O	.	.	.	.	.	.
C[C@@H]1CN([C@H](C)CO)C(=O)c2cccc(NC(=O)C3CCOCC3)c2O[C@H]1CN(C)S(=O)(=O)c1ccc(F)cc1	/	/	/	/	/	.
C(=N\c1nc2ccccc2n1CCN1CCCCC1)/c1ccc2c(c1)OCO2	.	.	.	.	.	/
C=CCn1cc(C=C2C(=O)NC(=O)NC2=O)c2ccccc21	.	.	.	.	.	.
COc1ccc(NC(=O)N(C)C[C@H]2Oc3ccc(NS(=O)(=O)c4ccc(F)cc4)cc3CC(=O)N([C@H](C)CO)C[C@H]2C)cc1	/	/	/	/	/	.
CCCN1[C@@H]2Cn3c(ccc(/C=C/c4ccccc4)c3=O)[C@H]1[C@@H](C(=O)NCC)[C@@H]2CO	/	/	/	/	/	.
O=C(CCl)c1ccc2c(c1)CCN2C(=O)C1CC1	.	60.4	.	.	/	/
